ERa SRC1 inh = ERα–SRC-1 coactivator interaction inhibitors, primary screen, biochemical, TR-FRET, ERα LBD, estradiol-bound. TR-FRET ER-alpha LBD / SRC-1 peptide. inhibition, % at 25.6 µM. 86,000 tested, 1.7% active; in the data active = inhibition above about 50%
Target sequence (P03372 whole entry, looked up, the tested form may be a part): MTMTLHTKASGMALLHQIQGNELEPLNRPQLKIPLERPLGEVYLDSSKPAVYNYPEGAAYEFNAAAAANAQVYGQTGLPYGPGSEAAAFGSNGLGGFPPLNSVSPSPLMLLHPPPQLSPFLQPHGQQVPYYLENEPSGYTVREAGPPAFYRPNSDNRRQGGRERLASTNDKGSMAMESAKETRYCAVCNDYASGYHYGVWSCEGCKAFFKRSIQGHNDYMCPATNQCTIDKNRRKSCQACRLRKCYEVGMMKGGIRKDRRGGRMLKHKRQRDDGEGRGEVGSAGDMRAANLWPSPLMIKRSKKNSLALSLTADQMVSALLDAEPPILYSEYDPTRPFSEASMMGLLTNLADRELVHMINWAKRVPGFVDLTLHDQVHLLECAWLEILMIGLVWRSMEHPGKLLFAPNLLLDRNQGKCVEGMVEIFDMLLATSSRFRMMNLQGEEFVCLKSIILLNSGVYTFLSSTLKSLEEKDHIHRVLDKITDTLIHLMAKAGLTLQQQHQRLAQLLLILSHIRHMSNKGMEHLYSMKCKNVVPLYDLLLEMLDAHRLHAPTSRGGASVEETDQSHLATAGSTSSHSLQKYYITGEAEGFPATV
ERa SRC1 pot = enhancers of ERα–SRC-1 coactivator binding, primary screen, biochemical, TR-FRET, ERα LBD, low estradiol. Estrogen receptor (Homo sapiens), P03372. 86,000 tested, 1.3% active. TR-FRET ERalpha-LBD/SRC-Cy5 coactivator binding, 2 h; 100 = basal binding, no effect. coactivator binding (% of control), % at 25.6 µM. AID 639, 2007; in the data active = activity above about 200%;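 also: binding measured in presence of low estradiol as agonist stimulus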
Calb biofilm kill = clotrimazole potentiators killing Candida biofilms, primary screen, with clotrimazole, Alamar Blue. C. albicans biofilm + clotrimazole. inhibition, % at 6 µM. 85,000 tested, 0.14% active. AID 834, 2007;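 active = inhibition above 20%; inactive = inhibition below 20%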;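 also: preformed 24 hr biofilms exposed to compound for 48 hr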
F-actin modifier = modifiers of F-actin cytoskeleton organization, primary screen, imaging, HUVEC, phalloidin staining, high-content imaging | inhibition, % at 2 µM | 91,000 tested, 0.18% active | HUVEC TNFa F-actin phalloidin imaging;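 active = inhibition above the batch mean plus 3 SD and confirmed as a hit by visual image inspection, cut at about 30% in these data, passing the limit was not always enough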
E-sel TNF inh = E-selectin induction blockers in HUVEC – imaging, immunofluorescence, high content, primary screen; inhibition, % at 2 µM; 120,000 tested, 0.71% active; HUVEC TNFa-induced E-selectin immunofluorescence;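 active = inhibition above the batch mean plus 3 SD, and confirmed as a hit on visual image review, cut at about 43% in these data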
ERb SRC1 inh = inhibitors of ERβ-SRC1 coactivator interaction, primary screen, biochemical, TR-FRET, ERβ LBD, SRC-1 peptide; 86,000 tested, 1.3% active; inhibition, % at 25.6 µM; TR-FRET ER-beta LBD / SRC1-Cy5 peptide binding; receptor agonist-loaded with 1 µM estradiol; Estrogen receptor beta (Homo sapiens), Q92731;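 active = compounds whose percent inhibition of the receptor-coactivator binding signal exceeds about 50% in the single-dose screen, limit read from the data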
Numbers stand for hits; - = inactive; . = not tested or not shown; [ ] = remark or other dose. Hits are enriched below; roughly 2.9% of the tested compounds scored in any of these assays.

SMILES	ERa SRC1 inh	ERa SRC1 pot	Calb biofilm kill	F-actin modifier	E-sel TNF inh	ERb SRC1 inh
CCOC(=O)CSc1cccc2cccnc12	-	237[fluorescence artefact?]	-	-	-	-
Clc1ccc(-c2nn3c(-c4ccccc4)nnc3s2)cc1	-	-	-	.	-	-
COc1ccc2[nH]c(C)c(CCN3C(=O)C4C5C=CC(C5)C4C3=O)c2c1 (stereo not given)	-	-	-	-	70	-
COc1c(C)cccc1C(=O)NC(=S)Nc1ccc2c(c1)Cc1ccccc1-2	-	245[fluorescence artefact?]	-	-	-	-
O=C(c1ccco1)[C@@H]1[C@@H]2C(=O)N(c3ccc(Br)cc3)C(=O)[C@@H]2C2c3ccccc3C=CN21 (stereo not given in full)	-	-	-	-	.	-
Cc1ccc(S(=O)(=O)Cc2ccc(C(=O)N3CCN(Cc4ccccc4)CC3)o2)cc1	60.7[fluorescence artefact?]	-	-	.	-	58.2
CCCCc1ccc(NC(=O)OC)cc1	-	531[fluorescence artefact?]	-	.	.	-
OC(c1ccccn1)c1c[nH]c2ccccc12 (stereo not given)	-	-	-	67	-	-
COc1ccc(CCNS(=O)(=O)c2ccc(S(=O)(=O)N3CCCC3)cc2)cc1OC	-	-	-	-	-	88[fluorescence artefact?]
CCOC(=O)N1CCC(=NNC(=O)c2ccc(O)cc2)CC1	.	.	.	.	-	.
O=C(Nc1ccccc1)c1ccc(CSc2ncccn2)cc1	.	.	.	-	-	.
CC(C)CNS(=O)(=O)c1ccc(CCC(=O)NCCC2=CCCCC2)cc1	.	.	.	.	-	.
COc1ccc(C)cc1NC(=O)c1cnc2scc(C)n2c1=O	-	216[fluorescence artefact?]	-	.	-	-
CCOC(=O)C1CCN(S(=O)(=O)Cc2ccccc2)C1=O (stereo not given)	-	-	-	-	-	68[fluorescence artefact?]
Cc1n[nH]c(C)c1S(=O)(=O)N(CC(=O)N1CCc2ccccc21)c1ccc(C(C)C)cc1	54[fluorescence artefact?]	-	-	-	-	50
Cc1cccc(NC(c2ccc(O)cc2)c2ccc3ccc(C)nc3c2O)n1 (stereo not given)	-	320[fluorescence artefact?]	-	-	-	-
Cc1ccc(-c2nn3c(C)nnc3s2)cc1NC(=O)c1ccc(-c2ccc(Cl)cc2Cl)o1	67[fluorescence artefact?]	-	-	.	-	-
Cc1cc(NC(=O)c2c(F)cccc2Cl)n(-c2nc3ccccc3[nH]2)n1	-	-	-	-	-	52
COC(=O)c1c(-c2ccc3ccccc3c2)csc1NC(=O)Cc1ccc(OC)c(OC)c1	.	.	.	-	-	.
Nc1[nH]n(-c2ccccc2)c(=O)c1N=Nc1ccccc1[N+](=O)[O-]	88[fluorescence artefact?]	-	-	-	-	52
O=C(CSc1nnc(-c2ccco2)n1-c1ccccc1)N1CCc2ccccc21	-	-	-	-	-	-
CCOC(=O)C1=c2s/c(=C\c3cccnc3)c(=O)n2C(N)=C(C(=O)OC)C1c1cccnc1 (stereo not given)	-	-	-	-	-	-
CCCOc1ccccc1N/C(=N/c1nc(C)cc(C)n1)NC(=O)Nc1ccc(Cl)cc1	.	.	.	-	-	.
Cc1nc2ccccc2c2oc(C(=O)NCc3ccccn3)cc12	-	-	-	.	-	-
Cn1cc([N+](=O)[O-])c(C(=O)N(Cc2ccccc2)Cc2ccccc2)n1	.	.	.	.	-	.
SMILES	ERa SRC1 inh	ERa SRC1 pot	Calb biofilm kill	F-actin modifier	E-sel TNF inh	ERb SRC1 inh
Cc1ccc2c(c1)c1cccc3c1n2CCN3CCC(N)=O	-	-	-	-	-	60[fluorescence artefact?]
Clc1ccccc1-c1nnc2sc(-c3ccc4c(c3)OCO4)nn12	-	-	-	-	-	-
C/C(N)=C(/C#N)C(=O)CSc1nc2ccc(C)cc2[nH]1	-	-	-	.	-	57[fluorescence artefact?]
Cc1ccc(O)c(C(CC(=O)NC2CCCCC2)c2ccccc2)c1 (stereo not given)	.	.	.	.	-	.
COc1cc(NS(=O)(=O)c2ccc(N/C=C\C(=O)c3ccc(F)cc3)cc2)nc(OC)n1	.	.	.	.	-	.
COCCSc1ccccc1C(=O)Nc1cccnc1	-	-	-	-	-	-
c1ccc2[nH]c(NCc3ccc4c(c3)OCO4)nc2c1	.	.	.	.	-	.
COc1ccc(CC(=O)O/N=C(\N)Cc2cccc3ccccc23)cc1OC	.	.	.	.	-	.
O=C(Oc1ccccc1N1C(=O)C2CC=CCC2C1=O)c1ccc(Br)cc1 (stereo not given)	.	.	.	.	78	.
Cc1oc2nc(SCC(=O)NC3CCCCC3)nc(N)c2c1C	-	-	-	-	-	-
Cc1ccccc1Nc1nnc(SCC(=O)NCc2ccco2)s1	85[fluorescence artefact?]	-	-	-	-	54
O=C(Nc1cccnc1)c1ccccc1O	-	-	-	-	-	-
CCN(CC)S(=O)(=O)c1ccc2[nH]c(=O)cc(C(=O)Nc3cccc(C(C)=O)c3)c2c1	.	.	.	.	68	.
CCOc1ccccc1C1C(C#N)=C(SCC(=O)OC)NC(=O)C1C(=O)OC (stereo not given)	-	-	.	-	-	85[fluorescence artefact?]
O=C(Oc1ccccc1N1C(=O)C2CCCCC2C1=O)c1ccccc1 (stereo not given)	.	.	.	-	-	.
CC(NC(=O)C12CC3CC(CC(C3)C1)C2)C(=O)N/N=C/C1=C(N2CCOCC2)C(=C\c2ccccc2)/CC1 (stereo not given)	.	.	.	.	-	.
CC(=O)N(C(C)=O)c1c(C#N)c(C)n(-c2ccccc2)c1C(=O)c1ccccc1	68	-	-	-	-	-
COc1cc(OC)c(C(=O)Oc2ccc3c(c2)OCO3)cc1OC	-	-	-	-	.	-
O=C(Cn1ncc2c(=O)oc3ccccc3c21)Nc1nc2ccccc2s1	-	429	-	-	-	-
COc1ccc(CCN(C)c2ccc(S(=O)(=O)N3CCCC3)cn2)cc1OC	.	.	.	.	76	.
CCn1c(SCC(=O)NCc2cccs2)nnc1-c1cccs1	-	-	-	-	-	-
Cc1ccc(C=Nc2ccc(N(C)C)cc2)o1	-	-	-	-	.	89[fluorescence artefact?]
Cc1cc(C)nc(-n2nc(C)cc2NC(=O)CNCc2ccccc2)n1	-	-	-	-	-	91[fluorescence artefact?]
Cc1c(NC(=O)c2c(N)sc3c2CCCC3)c(=O)n(-c2ccccc2)n1C	.	.	.	.	-	.
CCN(CC(=O)Nc1cc(C)nn1-c1nc(C)cc(C)n1)Cc1ccccc1	-	-	-	.	-	-
SMILES	ERa SRC1 inh	ERa SRC1 pot	Calb biofilm kill	F-actin modifier	E-sel TNF inh	ERb SRC1 inh
CCS(=O)(=O)c1ccc2oc(Nc3ccc(C(C)C)cc3)nc2c1	-	-	-	.	64	-
COCC(C)n1c(C)cc(C(=O)COC(=O)c2c(NC(C)=O)sc(C)c2C)c1C (stereo not given)	-	542[fluorescence artefact?]	-	.	.	-
C=CCc1ccc(OCCOc2cccc3ccc(C)nc23)c(OC)c1	.	.	.	-	-	.
O=C(COC(=O)C1CCCN1C(=O)c1cccs1)Nc1ccc2c(c1)OCO2 (stereo not given)	52[fluorescence artefact?]	-	-	-	-	-
Cc1ccccc1Nc1nc(N)nc(CSc2nnnn2-c2ccccc2)n1	-	-	-	-	.	-
COc1ccc(-n2nc(C(=O)N3CCC(C#N)CC3)c3c4ccccc4n(C)c3c2=O)cc1	.	.	.	-	.	.
CN(C)c1nc(C=C(C#N)C#N)c(Cl)n1-c1ccc(F)cc1	.	.	.	.	87	.
